# Screening results (PubChem)
# Many of the other results were omitted from the sample, so hits are more common in it than they were.
# Tb PYK inh: blocks Trypanosoma brucei pyruvate kinase. Q57TT1. TbPYK enzyme, Kinase-Glo Plus ATP luminescence, 45 min. Potency, µM (top dose mostly 76.8 µM), for inactives: at the top dose activity, negative = inhibition, hits mostly inhibitors. hit rate 0.12% among 410,000. AID 624173; also: potency is read from the fitted curve at half-maximal effect; % is scaled to controls: 0 for no effect and ±100 for the full control effect; nearly all actives have a fitted effect of over 50% in size
#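 ADP (130 uM final) triggers the TbPYK reaction after compound addition; incubation is 45 min at room temperature. Kinase-Glo Plus is then added and luminescence imaged. Normalized data are fitted to concentration-effect curves.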
# LmPK inhibitor: inhibitors of Leishmania mexicana pyruvate kinase; purified LmPK, Kinase-Glo ATP luminescence, 1 h; Potency, µM (top dose mostly 57.5 µM), for inactives: at the highest dose activity change, negative = inhibition, usual class: inhibitors; hit rate 0.37% among 290,000; also: potency is read from the fitted curve at half-maximal effect; % is scaled to controls: 0 for no effect and ±100 for the full control effect
# Target sequence (Q27686 whole entry, looked up): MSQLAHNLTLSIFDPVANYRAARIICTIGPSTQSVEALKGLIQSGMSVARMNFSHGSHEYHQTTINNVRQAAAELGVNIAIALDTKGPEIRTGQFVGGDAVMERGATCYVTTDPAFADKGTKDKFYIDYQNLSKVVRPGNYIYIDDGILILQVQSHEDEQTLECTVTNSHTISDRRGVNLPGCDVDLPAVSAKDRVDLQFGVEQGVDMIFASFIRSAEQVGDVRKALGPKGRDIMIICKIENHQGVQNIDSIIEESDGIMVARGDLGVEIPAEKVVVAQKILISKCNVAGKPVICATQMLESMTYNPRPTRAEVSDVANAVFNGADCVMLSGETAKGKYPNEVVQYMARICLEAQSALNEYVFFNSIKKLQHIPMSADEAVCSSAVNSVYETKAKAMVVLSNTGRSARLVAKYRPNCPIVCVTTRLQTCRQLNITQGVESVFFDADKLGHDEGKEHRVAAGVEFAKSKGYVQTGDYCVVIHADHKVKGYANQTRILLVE
#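 Purified LmPK (0.1 nM) with 0.5 mM PEP and 0.1 mM ADP in imidazole buffer pH 7.2 with MgCl2/KCl, 1 h at room temperature. ATP formed was read by luciferase luminescence and normalized to no-enzyme and uninhibited controls.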
# NS1 inh: influenza NS1 inhibition | hit rate 0.4% among 270,000 | Potency, µM (titrated, usually from 46.1 µM), without a hit: top-dose activity, positive = more growth | AID 2326; calls by dose curve; also: potency is read from the fitted curve at half-maximal effect; actives are rising curves; nearly all actives have a fitted effect of over 50% in size
#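 Recovery from NS1-induced slow growth read by OD600 in budding yeast switched to galactose assay medium (pH 6.0, -URA) at 1:100 dilution. Compound 23 nl per well; the matching strain lacking NS1 serves as control.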
# Cycloheximide cs: affects cycloheximide protein synthesis inhibition readout, counter-screen | cell reporter, cycloheximide protein synthesis inhibition counterscreen | max response, % | hit rate 12% among 300,000; in the data active = max response mostly above about 13%, no sharp cut-off; inactive = mostly below about 14%; also: read at 38.3 µM for the half of the compounds with a filed dose; 0% is about no effect
# Shiga toxin inh: Shiga toxin inhibition. Vero cells, Shiga toxin protein synthesis inhibition reporter. hit rate 9.2% among 290,000. inhibition, % at 38.7 µM; in the data active = inhibition mostly above about 28%, no sharp cut-off; inactive = mostly below about 43%; also: 0% is about no effect
# SARS PLpro yeast: inhibitors of SARS-CoV papain-like protease in yeast | S. cerevisiae expressing SARS-CoV PLpro, growth rescue | Potency, µM (doses to about 32.9 µM), inactives show at the top dose activity, positive = growth rescue, most hits filed as activators | hit rate 0.19% among 330,000; calls by dose curve; also: potency is read from the fitted curve at half-maximal effect; 0% is about no effect; nearly all actives have a fitted effect of over 55% in size
# * = called active by the depositor; u = inconclusive; x = no result shown. Unless noted, calls follow the shape of the dose curve; as a rule, active = well fitted curve in the direction sought with a large enough effect; inconclusive = small, poorly fitted or top-dose-only effect, or another doubt; inactive = no such curve, though single readings can be large; an effect the other way counts as inactive or inconclusive.
SMILES,Tb PYK inh,LmPK inhibitor,NS1 inh,Cycloheximide cs,Shiga toxin inh,SARS PLpro yeast
CN(Cc1ccccc1)CC(O)CN(C)Cc1ccccc1,0%,x,x,x,x,x
Cc1ccc(C(=O)Nc2cccnc2)cc1S(=O)(=O)N1CCCCCC1,-7%,1%,-7%,26*,30,-1%
Cc1ccc(-n2c(C)cc(C=C3C(=O)N(C)C(=O)N(C)C3=O)c2C)cc1,1%,x,x,x,x,x
Cc1ccc2nc3c(cc(C#N)c(=O)n3-c3nnc(SCc4ccc(F)cc4)s3)c(=O)n2c1,-2%,x,x,x,x,x
CCOc1ccc(-c2nc(CSCC(=O)N3CCN(C(=O)c4ccco4)CC3)c(C)o2)cc1,0%,12%,-31%,25*,94*,4%
CN(C)S(=O)(=O)Nc1ccc2c(c1)Cc1ccccc1-2,-10%,2%,-11%,29*,107*,-5%
Nc1nncn1C(=O)CCc1ccccc1,-10%,-1%,0%,9.3*,20,-5%
CCOC(=O)c1[nH]c(C)c(C(=O)OCC)c1C,-1%,8%,-87%,65*,138*,-7%
COc1ccc(CC(C(=O)Nc2cccc(F)c2)c2nn[nH]n2)c(OC)c1 (centres undefined),1%,4%,0%,17*,38,-5%
O=c1[nH]c(SCCN2CCOCC2)nc(O)c1-c1ccccc1,-1%,6%,1%,-3,-3,1%
Cc1ccc(Nc2nc(CSc3nnc(-c4ccccc4C)n3C)cs2)cc1,-7%,4%,-16%,45*,80*,-31%
COc1ccc(CNC(=S)N/N=C/c2ccc(O)c(OC)c2)cc1,-23%,-1%,14%,-3,18,23%
COc1cccc(CNC(=O)Nc2cccs2)c1,-8%,3%,-7%,33*,64*,-11%
COC(=O)c1ccc2c(c1)N(C)S(=O)(=O)c1cnc(SCC(=O)C(C)(C)C)nc1-2,-1%,5%,0%,1,-3,0%
O=C(NCc1cccnc1)c1ccc(-c2cc3ccccc3oc2=O)cc1,0%,-3%,1%,39*,67*,0%
CCOC(=O)c1cc(C)n(CC2CCC(C(=O)Nc3ccc(OCC)cc3)CC2)c1C (centres undefined),5%,x,x,x,x,x
CN(CCc1ccccc1)C(C(=O)Nc1ccc2c(c1)OCCO2)c1ccnc2ccccc12 (centres undefined),5%,x,x,x,x,x
Cc1cccc2sc(NC(=O)CSCc3ccccc3)nc12,-3%,3%,-2%,18*,62,5%
CCCC(=O)NC(=S)Nc1ccc(C(C)=O)cc1,0%,0%,-13%,55*,57*,-12%
CC(C)(C)c1ccc(Cn2cnc(-c3ccc([N+](=O)[O-])cc3)c2)cc1,4%,2%,1%,40*,54*,4%
CCCCOC(=O)Nc1nc(CC(=O)OCC)cs1,2%,4%,0%,15*,30,-1%
COc1ccc(OC)c(C(O)c2ncc(-c3ccc(C(F)(F)F)cc3)[nH]2)c1 (centres undefined),-2%,x,x,x,x,x
O=C(COC(=O)COc1ccc(Br)cc1)NCC1CCCO1 (centres undefined),2%,x,x,x,x,-5%
CCCCC(=O)Nc1ccc(NC(=O)C(C)C)cn1,2%,-1%,1%,26*,73*,9%
O=C(Nc1ccc(F)cc1)N1CCN(c2ncccn2)CC1,-13%,-10%,1%,-2,22,0%
SMILES,Tb PYK inh,LmPK inhibitor,NS1 inh,Cycloheximide cs,Shiga toxin inh,SARS PLpro yeast
COc1ccc(-n2c(SCC(=O)NCC3CCCO3)nc3ccccc3c2=O)cc1Cl (centres undefined),-6%,x,x,x,x,x
CSc1sccc1/C=C(/C#N)C(=O)c1ccco1,-16%,-6%,5%,11,18,-4%
C/C(=N/Nc1ccccc1[N+](=O)[O-])c1ccc([N+](=O)[O-])cc1,1%,2%,-1%,-8,-7,-1%
CC(=O)N1CCN(c2ccccc2NC(=O)COc2cc(C)cc(C)c2)CC1,-5%,0%,-2%,-6,-13,-1%
O=C(Nc1ccncc1)c1ccc(Cl)c(S(=O)(=O)N2CCCCC2)c1,4%,x,x,x,x,-8%
NC(=O)c1ccc(NCCc2ccccc2)c([N+](=O)[O-])c1,-5%,1%,-1%,16*,10,0%
C=CCOC(=O)C1=C(C)NC(=O)NC1c1cc(Cl)cc(Cl)c1OC (centres undefined),0%,-3%,3%,-2,-11,-6%
COc1ccc(C(=O)Nc2ccc(C(F)(F)F)n(C)c2=O)cc1,6%,0%,1%,19*,58*,7%
O=C(Nc1nc(-c2cc(Cl)sc2Cl)cs1)c1cccs1,-23%,-3%,-46%,11*,31,-22%
Cc1c(-c2ccc(OCCN3CCOCC3)cc2)c(=O)oc2ccc3ccccc3c12,-10%,x,x,x,x,x
CCOC(=O)c1cnc(-c2ccccc2)nc1N(C)C,-2%,-4%,-88%,48*,120*,-8%
Cc1ccc2nsnc2c1NC(=O)c1cncc(Br)c1,-14%,-2%,x,9,25,-3%
O=C(NC(=S)Nc1ccc2oc(-c3ccncc3)nc2c1)c1ccccc1F,4%,1%,7%,-2,-6,-1%
COc1ccccc1OCc1cc(C(=O)NCc2ccc(N3CCCC3=O)cc2)no1,13%,2%,-3%,42*,18,0%
Cc1ccsc1/C=N/NC(=O)c1ccc2ccccc2c1,-17%,-3%,-19%,44*,73*,-5%
CCn1c(SCC(=O)c2cccs2)nnc1-c1cccs1,-8%,1%,-7%,27*,31,-4%
O=C(NC1CC1)c1cc2c(F)cccc2s1,-8%,-5%,-9%,33*,24,-2%
Fc1cccc(/C=N/Nc2nc3ccccc3[nH]2)c1,-23%,-8%,-32%,40*,84*,-2%
O=C(COc1ccccc1Br)Nc1ccc2c(c1)OCCCO2,0%,6%,-26%,47*,66*,-23%
Oc1ccc(-c2csc(-c3c[nH]c4ccccc34)n2)c(O)c1,-5%,2%,-22%,70*,60*,-43%
CCN(CC)c1ccc(C=Nc2ccc(N(C)C)cc2)c(O)c1,-23%,3%,-10%,54*,91*,-14%
CC1CCCCN1C(=O)CSc1nc2ccccc2[nH]1 (centres undefined),-5%,1%,x,33*,81*,-1%
CNCc1cn2cc(Cl)ccc2n1,5%,0%,8%,-1,6,3%
CCCn1ncc2c(Nc3ccc(C)c(C)c3)ncnc21,-1%,2%,-22%,47*,110*,-12%
O=C(N/N=C/c1ccc(Cl)c([N+](=O)[O-])c1)c1ccc2nc[nH]c2c1,-1%,3%,1%,-7,-3,-3%
CC1Cc2nc(SCC(=O)c3ccccc3)n(Cc3ccccc3)c(=O)c2S1 (centres undefined),-6%,2%,8%,14*,41*,-9%
Cc1ccccc1Nc1ncc(C#N)c(N)n1,7%,-6%,-3%,16,33*,1%
